According to PubChem BioAssay AID2685 (National Center for Advancing Translational Sciences (NCATS), 2010):
The campaign covered roughly 320,000 compounds. About 2,100 (0.66%) were called active. Not shown: some 53% with an inconclusive outcome. Calls follow the shape of the dose curve; as a rule, active = well fitted inhibition curve with a large enough effect in the signal ratio, with a control signal flat (not every such curve was filed as active); inconclusive = small, poorly fitted or top-dose-only effect, or effect the other way, or a change in a side signal; inactive = flat fitted curve, though single readings scatter; the % refers to the signal ratio. The list comes from a sample in which actives are over-represented; it also holds similar structures and randomly drawn compounds.
Potency is read from the fitted curve at half-maximal effect.

Test: qHTS Assay for Lipid Storage Modulators in Drosophila S3 Cells;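 as to cell number change: cells counted by Cell Tracker Red CMTPX staining in the red channel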; as to lipid storage change, negative = inhibition: % is scaled to controls: 0 for no effect and ±100 for the full control effect
Conditions: BODIPY lipid droplet fluorescence, 18-24 h, cells fed with added oleic acid; cell number change: measured here: cell count max response; series mostly up to 46.1 µM; lipid storage change, negative = inhibition: at the top concentration
Outline: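 Drosophila S3 cells got compounds at several concentrations plus oleic acid (400 uM solution). Laser-scanning cytometry with 488 nm excitation read lipid droplets at 500-530 nm and cells at 575-640 nm. Percent activity was relative to 20 uM Triacsin C.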
For CC1CCCCC1NC(=O)c1ccc(S(=O)(=O)NCC2CCCO2)cc1 (stereo unspecified), the “lipid storage change, negative = inhibition” value was -16% (inactive) and the cell number change was 3.19%.
In the case of CN(C)S(=O)(=O)c1cccc(NC(=S)N2CCc3ccccc32)c1, the “outcome” value is reported as “inactive”.
For COc1ccc(-n2cc(CN(C)C(C)c3ccncn3)c(-c3cccc(F)c3)n2)cc1 (stereo unspecified), the “lipid storage change, negative = inhibition” value was 10.9% (inactive) and the cell number change was -0.848%.
In the case of Fc1ccc(-c2cc(C(F)(F)F)nc(NCc3cccs3)n2)cc1, the “lipid storage change, negative = inhibition” value is reported as 11.1% (inactive) and the cell number change is reported as 10.1%.
For CCCCN(c1ccccc1)S(=O)(=O)c1cccc2cccnc12, the “outcome” value was “inactive”.
In the case of O=Cc1ccccc1OS(=O)(=O)c1ccccc1, the “lipid storage change, negative = inhibition” value is reported as -12.7% (inactive) and the cell number change is reported as -9.79%.
With COc1cc2ccccc2cc1C(=O)NC(=S)Nc1ccc(C(=O)O)cc1 the Potency was 18.4 µM (active) and the cell number change was -28.9%.
In the case of O=C(Nc1cc(Cl)cc(Cl)c1)C1CCCC1, the Potency is reported as 20.6 µM (active) and the cell number change is reported as -3.7%.
For O=C(N/N=C/c1ccc(-c2cccc(C(F)(F)F)c2)o1)c1cccc(F)c1, the “outcome” value was “inactive”.
For Cc1cc(C)c(NC(=O)CS(=O)CC(=O)NCC2CCCO2)c(C)c1 (stereo unspecified), the “lipid storage change, negative = inhibition” value was 4.71% (inactive) and the cell number change was 3.77%.
With Cc1ccc(S(=O)(=O)N2CCC(C(=O)OCC(=O)N3CCc4ccccc43)CC2)cc1 the Potency was 7.31 µM (active) and the cell number change was -18.3%.
In the case of COC(=O)c1sc(=S)n(-c2ccccc2)c1N, the Potency is reported as 11.6 µM (active).
With Cc1cc(Cl)c(S(=O)(=O)NC(C(=O)O)c2ccccc2)cc1OCC(N)=O (stereo unspecified) the “outcome” value was “inactive” and the cell number change was 6.34%.
With Cc1c(C(=O)N(CCC#N)c2ccccc2)sc2nc3n(c(=O)c12)CCCC3 the “lipid storage change, negative = inhibition” value was -10.6% (inactive) and the cell number change was 7.46%.
With Cc1ccc(NC(=S)N2CCC(N(C)CC3CCCO3)CC2)cc1C (stereo unspecified) the “lipid storage change, negative = inhibition” value was 7.38% (inactive) and the cell number change was 5.03%.
With Cc1cc(C)cc(SCc2noc(C(=O)NCc3ccccc3)c2C(=O)NCc2ccccc2)c1 the “lipid storage change, negative = inhibition” value was 5.46% (inactive) and the cell number change was -2.6%.
In the case of CC(=O)Nc1ccc(/C=C(\C#N)C(=O)NC2CCCCC2)cc1, the Potency is reported as 20.6 µM (active) and the cell number change is reported as 6.15%.
In the case of Cc1cc(C)nc(NS(=O)(=O)c2ccc(NC(=O)Nc3ccccc3F)cc2)n1, the “lipid storage change, negative = inhibition” value is reported as -5.13% (inactive) and the cell number change is reported as -10.1%.
For CCOc1cc(C2C(C(=O)c3ccc(C)o3)=C(O)C(=O)N2CCc2ccccc2)ccc1O (stereo unspecified), the “lipid storage change, negative = inhibition” value was 16.1% (inactive).
In the case of CCOC(=O)C1CCCN(CCC(=O)Nc2ccc(Br)c(C)c2)C1 (stereo unspecified), the Potency is reported as 18.4 µM (active) and the cell number change is reported as 4.56%.
In the case of Cc1noc(C)c1CCC(=O)NC1CCCN(Cc2ccc(CC(C)C)cc2)C1 (stereo unspecified), the “outcome” value is reported as “inactive”.
For COc1ccc(S(=O)(=O)Nc2c(C)n(C)n(-c3ccccc3)c2=O)cc1Br, the “lipid storage change, negative = inhibition” value was 16.7% (inactive) and the cell number change was -3.28%.
For COC(=O)CCCCCCCCCC[N+]1(C)CCCCC1, the “lipid storage change, negative = inhibition” value was 7.23% (inactive) and the cell number change was 12.8%.
For COc1ccccc1NC(=S)NCc1ccc(S(N)(=O)=O)cc1, the “lipid storage change, negative = inhibition” value was 4.94% (inactive) and the cell number change was 6.14%.
In the case of CC(=O)N1CCOc2ccc(S(=O)(=O)N3CCC(C(=O)NCc4ccc(C)cc4)CC3)cc21, the “lipid storage change, negative = inhibition” value is reported as -5.97% (inactive) and the cell number change is reported as 17.2%.
In the case of O=C(OCCCN=C1NS(=O)(=O)c2ccccc21)C1CC(=O)N(c2ccc(Cl)cc2)C1 (stereo unspecified), the “lipid storage change, negative = inhibition” value is reported as -7.49% (inactive) and the cell number change is reported as -12.2%.
With CCN1CCCC1CNCc1ccccc1OCc1ccc(F)cc1 (stereo unspecified) the “outcome” value was “inactive” and the cell number change was 13.4%.
With CC(=O)C1=C(O)C(=O)N(c2ccc(S(N)(=O)=O)cc2)C1c1cccc([N+](=O)[O-])c1 (stereo unspecified) the “lipid storage change, negative = inhibition” value was -11.7% (inactive) and the cell number change was 5.32%.
For COc1ccc(C(=O)NC(C)C2CC3CCC2C3)c(OC)c1 (stereo unspecified), the “outcome” value was “inactive” and the cell number change was 14.1%.
For COc1cccc(CN2CCN(C3CCN(c4ccccc4C)CC3)CC2CCO)c1 (stereo unspecified), the “lipid storage change, negative = inhibition” value was -8.75% (inactive) and the cell number change was -24%.
In the case of Cc1ccc(-c2c(C(=O)N/N=C/c3c[nH]c4ccccc34)nnn2-c2nonc2N)cc1, the Potency is reported as 14.6 µM (active) and the cell number change is reported as -29.2%.
With CCN1CCCC1CNS(=O)(=O)c1c(C)cc(C)cc1C (stereo unspecified) the “lipid storage change, negative = inhibition” value was 17% (inactive) and the cell number change was -11.3%.
For O=C(Cc1ccccc1)N/N=C/c1ccc[nH]1, the “lipid storage change, negative = inhibition” value was 1.93% (inactive) and the cell number change was 7.79%.
For COc1cc2c(C(=O)N(C)c3ccc(F)cc3)cn(C)c(=O)c2cc1OC, the “outcome” value was “inactive” and the cell number change was -28.8%.
With CN1CCC(N(C)CC(O)c2ccccc2)CC1 (stereo unspecified) the “lipid storage change, negative = inhibition” value was -18.8% (inactive) and the cell number change was -4.15%.
In the case of Cc1ccc2cc(CCNC(=O)c3ccc(S(=O)(=O)N4CCCCC4)cc3)c(=O)[nH]c2c1, the cell number change is reported as 17.8% and the lipid storage change, negative = inhibition is reported as 20.6% [at 9.22 µM] (inactive).
In the case of CC1CCN(C(=O)c2[nH]cnc2C(=O)N[C@@H](CCCCNC(=O)OC(C)(C)C)C(=O)OC(C)(C)C)CC1, the “lipid storage change, negative = inhibition” value is reported as -1.71% (inactive) and the cell number change is reported as -11.2%.
With CC(=O)Nc1ccc(NC(=O)CNC(=O)c2sc3ccccc3c2Cl)cc1 the “lipid storage change, negative = inhibition” value was -4.95% (inactive) and the cell number change was 0.461%.
With CCCNS(=O)(=O)c1cccc(C(=O)OCc2cc(=O)oc3cc(OC)ccc23)c1 the Potency was 0.326 µM (active) and the cell number change was 20.2%.
For O=C(NCC(c1ccco1)N1CCOCC1)c1ccc(F)c(F)c1 (stereo unspecified), the “lipid storage change, negative = inhibition” value was 6.58% (inactive) and the cell number change was 3.3%.
For O=C(NC12CC3CC(CC(C3)C1)C2)c1ccc(Br)o1, the “lipid storage change, negative = inhibition” value was -6.92% (inactive) and the cell number change was -22.8%.
With CCN(C(=O)COC(=O)c1ccc(Cl)c(N)c1)C1CCS(=O)(=O)C1 (stereo unspecified) the “lipid storage change, negative = inhibition” value was 0.308% (inactive) and the cell number change was 6.77%.
In the case of COc1ccc(N=C2CCS(=O)(=O)c3sccc32)cc1, the “lipid storage change, negative = inhibition” value is reported as 18.8% (inactive).
In the case of CCOC(=O)CSc1nc2ccccc2c(=O)n1CC1CCCO1 (stereo unspecified), the “lipid storage change, negative = inhibition” value is reported as 10.9% (inactive) and the cell number change is reported as 0.196%.
